Assay results as given in publication PMC7862700, “An all-to-all approach to the identification of sequence-specific readers for epigenetic DNA modifications on cytosine”.

Columns and labels:
Experiment in all cases: DAPPL (digital affinity profiling via proximity ligation, sequencing); 10 mM Tris-HCl pH 7.5, 50 mM NaCl, 1 mM DTT, 4% glycerol, room temperature, 30 min; GST-TFs on glutathione beads, 16-mer random dsDNA library, 0.1% formaldehyde crosslink after washing; high values mean tight binding
Conditions in all cases: protein: recombinant; tags: N-terminal GST; dsDNA, one strand shown
ERG = biological target: T1, ERG (Homo sapiens, UniProt P11308 1-479)
T1 sequence: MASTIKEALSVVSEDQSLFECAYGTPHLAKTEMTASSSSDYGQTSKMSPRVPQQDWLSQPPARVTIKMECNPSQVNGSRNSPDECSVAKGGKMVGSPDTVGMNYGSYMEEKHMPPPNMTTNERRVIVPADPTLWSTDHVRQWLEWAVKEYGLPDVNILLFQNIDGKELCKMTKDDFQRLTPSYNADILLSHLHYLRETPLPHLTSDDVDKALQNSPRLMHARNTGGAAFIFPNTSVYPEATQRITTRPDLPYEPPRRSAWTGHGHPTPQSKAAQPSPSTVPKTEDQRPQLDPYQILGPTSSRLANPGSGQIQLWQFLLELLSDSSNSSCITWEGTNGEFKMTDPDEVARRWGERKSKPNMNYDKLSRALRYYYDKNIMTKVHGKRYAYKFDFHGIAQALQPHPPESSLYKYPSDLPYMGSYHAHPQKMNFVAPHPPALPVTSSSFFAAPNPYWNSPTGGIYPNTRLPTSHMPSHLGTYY
Method in brief: (§1)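 GST fusions of human transcription factors were expressed in yeast and captured with glutathione beads. Once given DNA barcodes and pooled alongside a tag-only sample, they were incubated for 30 min at room temperature with 200 nmole of a random double-stranded 16-mer DNA library in Tris/NaCl/DTT/glycerol buffer, then washed, crosslinked (0.1% formaldehyde), proximity-ligated, PCR-amplified and sequenced on an Illumina NextSeq500. The binding signal of each hexamer is its read frequency for a factor divided by its frequency for the tag-only sample.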

ELF1 = ELF1 (Homo sapiens, UniProt P32519 1-619)
ELF1, sequence (P32519 whole entry): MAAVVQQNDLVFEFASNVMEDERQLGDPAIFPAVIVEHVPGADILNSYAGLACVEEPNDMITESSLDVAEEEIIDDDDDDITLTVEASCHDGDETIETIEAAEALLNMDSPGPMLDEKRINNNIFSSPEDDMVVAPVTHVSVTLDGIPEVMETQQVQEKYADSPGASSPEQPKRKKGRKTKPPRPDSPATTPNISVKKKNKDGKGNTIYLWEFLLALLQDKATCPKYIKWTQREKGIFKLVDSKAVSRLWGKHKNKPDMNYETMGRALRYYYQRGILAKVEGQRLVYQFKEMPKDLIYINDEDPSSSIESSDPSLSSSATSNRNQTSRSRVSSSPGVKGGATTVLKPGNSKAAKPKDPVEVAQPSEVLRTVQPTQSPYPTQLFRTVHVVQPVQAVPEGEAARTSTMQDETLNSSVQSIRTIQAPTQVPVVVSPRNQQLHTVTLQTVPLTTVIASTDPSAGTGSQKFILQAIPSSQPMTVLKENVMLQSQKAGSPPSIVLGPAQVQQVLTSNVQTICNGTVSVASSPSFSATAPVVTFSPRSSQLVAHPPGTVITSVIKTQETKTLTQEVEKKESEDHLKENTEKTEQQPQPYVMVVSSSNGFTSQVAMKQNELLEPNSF
Method in brief: as §1

EHF = biological target: T2, EHF (Homo sapiens, UniProt Q9NZC4 1-300)
T2 sequence: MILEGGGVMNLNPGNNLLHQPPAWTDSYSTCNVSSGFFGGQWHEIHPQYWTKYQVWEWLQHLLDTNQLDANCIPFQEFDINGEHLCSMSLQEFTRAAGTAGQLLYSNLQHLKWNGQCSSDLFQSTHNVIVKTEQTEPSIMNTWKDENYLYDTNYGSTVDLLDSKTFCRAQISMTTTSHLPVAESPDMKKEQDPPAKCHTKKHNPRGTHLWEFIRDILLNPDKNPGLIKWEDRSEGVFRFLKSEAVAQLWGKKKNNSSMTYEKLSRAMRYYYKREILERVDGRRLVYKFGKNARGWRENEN
Method in brief: as §1

SPIB = SPIB (Homo sapiens, UniProt Q01892 1-262)
SPIB, sequence (Q01892 whole entry): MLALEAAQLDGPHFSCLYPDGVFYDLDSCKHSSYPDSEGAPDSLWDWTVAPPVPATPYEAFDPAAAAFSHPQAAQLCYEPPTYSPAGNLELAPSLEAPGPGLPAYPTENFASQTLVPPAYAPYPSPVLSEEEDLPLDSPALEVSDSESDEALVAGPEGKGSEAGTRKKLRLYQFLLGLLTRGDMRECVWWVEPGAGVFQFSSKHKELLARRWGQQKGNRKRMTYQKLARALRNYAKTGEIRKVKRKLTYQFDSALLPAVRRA
Method in brief: as §1

SPIC = biological target: T3, SPIC (Homo sapiens, UniProt Q8N5J4 1-248)
T3 sequence: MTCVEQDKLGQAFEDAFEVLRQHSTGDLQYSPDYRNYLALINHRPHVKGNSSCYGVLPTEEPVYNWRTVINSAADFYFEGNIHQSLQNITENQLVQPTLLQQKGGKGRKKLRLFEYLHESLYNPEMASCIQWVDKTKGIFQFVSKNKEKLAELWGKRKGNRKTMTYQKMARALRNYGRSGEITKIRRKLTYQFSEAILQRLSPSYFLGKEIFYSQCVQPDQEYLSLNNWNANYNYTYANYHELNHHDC
Method in brief: as §1

ELF4 = ELF4 (Homo sapiens, UniProt Q99607 1-663)
ELF4, sequence (Q99607 whole entry): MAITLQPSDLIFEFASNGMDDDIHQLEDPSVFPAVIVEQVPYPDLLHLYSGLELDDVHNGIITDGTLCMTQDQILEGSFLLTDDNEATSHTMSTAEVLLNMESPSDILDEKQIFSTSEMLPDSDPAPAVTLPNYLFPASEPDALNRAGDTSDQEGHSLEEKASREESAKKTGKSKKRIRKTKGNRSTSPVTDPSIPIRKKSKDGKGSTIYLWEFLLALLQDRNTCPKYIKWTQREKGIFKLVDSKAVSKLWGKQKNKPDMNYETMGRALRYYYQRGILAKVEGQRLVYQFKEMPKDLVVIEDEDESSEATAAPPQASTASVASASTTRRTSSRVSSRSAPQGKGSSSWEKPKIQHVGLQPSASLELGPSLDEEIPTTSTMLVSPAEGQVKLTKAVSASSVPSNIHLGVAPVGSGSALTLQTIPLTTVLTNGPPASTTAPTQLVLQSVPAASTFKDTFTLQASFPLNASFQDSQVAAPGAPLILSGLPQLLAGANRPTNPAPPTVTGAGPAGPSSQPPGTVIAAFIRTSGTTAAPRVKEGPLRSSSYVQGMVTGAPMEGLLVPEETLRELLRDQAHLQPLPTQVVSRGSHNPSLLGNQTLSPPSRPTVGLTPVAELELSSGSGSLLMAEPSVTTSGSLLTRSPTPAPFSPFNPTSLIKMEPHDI
Method in brief: as §1

ETV2 = biological target: T4, ETV2 (Homo sapiens, UniProt O00321 1-342)
T4 sequence: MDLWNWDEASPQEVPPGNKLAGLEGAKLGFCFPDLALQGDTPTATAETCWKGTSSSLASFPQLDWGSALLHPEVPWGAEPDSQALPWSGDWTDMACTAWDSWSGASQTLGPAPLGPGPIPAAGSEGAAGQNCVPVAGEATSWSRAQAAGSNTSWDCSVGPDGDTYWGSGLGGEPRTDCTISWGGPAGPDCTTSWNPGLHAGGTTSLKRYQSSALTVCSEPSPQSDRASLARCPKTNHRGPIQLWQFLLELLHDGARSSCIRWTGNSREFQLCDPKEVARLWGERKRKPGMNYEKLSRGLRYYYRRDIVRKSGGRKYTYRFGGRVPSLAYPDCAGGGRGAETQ
Method in brief: as §1

ELF3 = biological target: T5, ELF3 (Homo sapiens, UniProt P78545 1-371)
T5 sequence: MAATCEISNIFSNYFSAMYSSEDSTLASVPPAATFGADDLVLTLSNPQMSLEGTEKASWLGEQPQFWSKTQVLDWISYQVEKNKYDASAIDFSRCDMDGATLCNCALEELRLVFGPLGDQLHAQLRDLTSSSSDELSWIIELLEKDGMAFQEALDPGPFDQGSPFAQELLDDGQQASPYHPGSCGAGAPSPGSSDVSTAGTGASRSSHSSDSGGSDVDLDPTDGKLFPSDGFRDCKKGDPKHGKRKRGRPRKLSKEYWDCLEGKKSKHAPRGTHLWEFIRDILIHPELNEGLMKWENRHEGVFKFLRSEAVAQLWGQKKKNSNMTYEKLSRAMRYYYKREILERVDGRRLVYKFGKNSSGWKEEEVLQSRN
Method in brief: as §1

ETV1 = ETV1 (Homo sapiens, UniProt P50549 1-477)
ETV1, sequence (P50549 whole entry): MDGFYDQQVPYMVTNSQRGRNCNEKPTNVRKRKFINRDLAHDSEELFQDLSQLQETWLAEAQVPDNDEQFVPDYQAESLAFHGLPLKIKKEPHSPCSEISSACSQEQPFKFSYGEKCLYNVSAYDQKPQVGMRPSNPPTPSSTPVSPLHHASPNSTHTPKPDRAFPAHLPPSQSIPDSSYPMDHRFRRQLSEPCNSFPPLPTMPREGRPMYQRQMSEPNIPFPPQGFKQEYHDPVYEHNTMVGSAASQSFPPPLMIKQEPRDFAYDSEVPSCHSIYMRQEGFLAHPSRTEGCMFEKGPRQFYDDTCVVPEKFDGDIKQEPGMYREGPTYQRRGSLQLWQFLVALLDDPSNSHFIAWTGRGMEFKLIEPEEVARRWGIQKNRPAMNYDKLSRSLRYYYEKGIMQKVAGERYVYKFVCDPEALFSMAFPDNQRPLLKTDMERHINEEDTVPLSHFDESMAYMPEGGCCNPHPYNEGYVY
Method in brief: as §1

ERF = biological target: T6, ERF (Homo sapiens, UniProt P50548 1-548)
T6 sequence: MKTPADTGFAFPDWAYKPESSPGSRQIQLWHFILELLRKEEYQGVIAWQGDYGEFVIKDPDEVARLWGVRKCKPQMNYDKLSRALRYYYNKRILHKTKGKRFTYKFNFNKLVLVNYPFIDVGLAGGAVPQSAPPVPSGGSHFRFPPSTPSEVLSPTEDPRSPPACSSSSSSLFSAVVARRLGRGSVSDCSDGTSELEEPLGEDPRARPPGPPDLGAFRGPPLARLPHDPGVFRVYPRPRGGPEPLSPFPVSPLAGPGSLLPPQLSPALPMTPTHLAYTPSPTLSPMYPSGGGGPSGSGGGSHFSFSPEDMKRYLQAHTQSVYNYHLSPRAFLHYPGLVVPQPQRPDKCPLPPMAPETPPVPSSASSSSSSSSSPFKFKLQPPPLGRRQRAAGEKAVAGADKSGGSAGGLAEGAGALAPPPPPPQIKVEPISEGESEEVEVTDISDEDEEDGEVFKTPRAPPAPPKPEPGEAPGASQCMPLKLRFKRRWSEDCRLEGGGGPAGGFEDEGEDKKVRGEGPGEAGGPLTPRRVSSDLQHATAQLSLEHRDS
Method in brief: as §1

ETV3L = biological target: T7, ETV3L (Homo sapiens, UniProt Q6ZN32 1-361)
T7 sequence: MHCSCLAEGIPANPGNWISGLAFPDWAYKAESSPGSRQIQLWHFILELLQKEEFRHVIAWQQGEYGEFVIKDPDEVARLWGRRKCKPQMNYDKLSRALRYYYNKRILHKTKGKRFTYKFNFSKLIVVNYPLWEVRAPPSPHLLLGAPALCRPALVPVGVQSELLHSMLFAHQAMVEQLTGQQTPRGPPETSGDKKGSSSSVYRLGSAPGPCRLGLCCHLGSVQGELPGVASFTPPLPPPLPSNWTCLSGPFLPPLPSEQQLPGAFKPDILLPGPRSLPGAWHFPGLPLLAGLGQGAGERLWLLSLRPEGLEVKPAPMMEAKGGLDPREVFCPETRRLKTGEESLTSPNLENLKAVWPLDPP
Method in brief: as §1

ETS2 = biological target: T8, ETS2 (Homo sapiens, UniProt P15036 1-469)
T8 sequence: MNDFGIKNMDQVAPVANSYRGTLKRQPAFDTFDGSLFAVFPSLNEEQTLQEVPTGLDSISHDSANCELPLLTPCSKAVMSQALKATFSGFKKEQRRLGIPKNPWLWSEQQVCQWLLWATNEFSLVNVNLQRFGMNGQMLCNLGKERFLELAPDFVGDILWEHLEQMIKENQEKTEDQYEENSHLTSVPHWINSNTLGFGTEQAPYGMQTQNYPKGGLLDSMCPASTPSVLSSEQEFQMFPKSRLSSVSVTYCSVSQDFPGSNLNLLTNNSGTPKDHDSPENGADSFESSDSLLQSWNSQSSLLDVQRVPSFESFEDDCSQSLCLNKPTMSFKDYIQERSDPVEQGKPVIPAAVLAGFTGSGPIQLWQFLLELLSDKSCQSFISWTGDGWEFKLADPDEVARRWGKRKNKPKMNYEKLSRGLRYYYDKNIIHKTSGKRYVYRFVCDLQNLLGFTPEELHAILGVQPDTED
Method in brief: as §1

SPDEF = biological target: T9, SPDEF (Homo sapiens, UniProt O95238 1-335)
T9 sequence: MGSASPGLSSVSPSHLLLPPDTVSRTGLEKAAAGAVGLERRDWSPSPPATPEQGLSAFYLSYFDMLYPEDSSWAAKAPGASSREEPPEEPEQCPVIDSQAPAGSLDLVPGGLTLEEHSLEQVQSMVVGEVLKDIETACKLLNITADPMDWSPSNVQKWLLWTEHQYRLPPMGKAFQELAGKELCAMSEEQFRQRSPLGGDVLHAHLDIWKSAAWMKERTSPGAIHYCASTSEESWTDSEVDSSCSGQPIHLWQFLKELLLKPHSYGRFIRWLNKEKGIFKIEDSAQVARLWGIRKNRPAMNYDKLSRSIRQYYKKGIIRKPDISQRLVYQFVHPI
Method in brief: as §1

ELF5 = biological target: T10, ELF5 (Homo sapiens, UniProt Q9UKW6-2 1-255)
T10 sequence: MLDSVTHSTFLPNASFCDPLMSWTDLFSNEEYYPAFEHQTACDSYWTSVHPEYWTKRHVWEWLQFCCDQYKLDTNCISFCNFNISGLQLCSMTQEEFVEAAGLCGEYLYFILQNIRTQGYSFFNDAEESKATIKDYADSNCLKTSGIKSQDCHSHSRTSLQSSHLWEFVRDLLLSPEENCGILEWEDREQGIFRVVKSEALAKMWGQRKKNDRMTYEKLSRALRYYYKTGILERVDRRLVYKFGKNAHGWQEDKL
Method in brief: as §1

ETV3 = biological target: T11, ETV3 (Homo sapiens, UniProt P41162-2 1-143)
T11 sequence: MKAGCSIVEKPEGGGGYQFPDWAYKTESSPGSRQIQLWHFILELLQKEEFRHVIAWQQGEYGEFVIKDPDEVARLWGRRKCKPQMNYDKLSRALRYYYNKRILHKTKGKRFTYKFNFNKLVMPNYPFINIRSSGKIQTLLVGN
Method in brief: as §1

In the case of GTGTCT, the binding signal (ERG) is reported as 1.1 fold enrichment (6-mer frequency, TF over GST control), the binding signal (ELF1) is reported as 1.06 fold enrichment (6-mer frequency, TF over GST control) and the binding signal (EHF) is reported as 1.06 fold enrichment (6-mer frequency, TF over GST control). The binding signal (SPIB) was 1.03 fold enrichment (6-mer frequency, TF over GST control), the binding signal (SPIC) was 1.16 fold enrichment (6-mer frequency, TF over GST control) and the binding signal (ELF4) was 1.02 fold enrichment (6-mer frequency, TF over GST control). The binding signal (ETV2) was 1.15 fold enrichment (6-mer frequency, TF over GST control), the binding signal (ELF3) was 1 fold enrichment (6-mer frequency, TF over GST control) and the binding signal (ETV1) was 1.09 fold enrichment (6-mer frequency, TF over GST control). For the same sequence, the binding signal (ERF) was 1.06 fold enrichment (6-mer frequency, TF over GST control), the binding signal (ETV3L) was 1.09 fold enrichment (6-mer frequency, TF over GST control) and the binding signal (ETS2) was 1.03 fold enrichment (6-mer frequency, TF over GST control). The binding signal (SPDEF) was 1.09 fold enrichment (6-mer frequency, TF over GST control), the binding signal (ELF5) was 1.13 fold enrichment (6-mer frequency, TF over GST control) and the binding signal (ETV3) was 1.02 fold enrichment (6-mer frequency, TF over GST control).
